Compound activity as filed in PubChem BioAssay.
Many of the other results were omitted from the sample, so hits are more common in it than they were.
Pf Dd2 growth – qHTS Primary assay for Inhibitors of Plasmodium falciparum Dd2 growth in vitro. P. falciparum Dd2 growth, SYBR Green, 72 h. Potency, µM (series often up to 28.9 µM), for the others: at the top dose activity, negative = inhibition, actives largely listed as inhibitors. actives 4.3% (n = 120,000). AID 1347417, 2020; active = well fitted inhibition curve with a large enough effect;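 also: plate controls were DMSO vehicle for no effect and reference drug for full effect; nearly all actives have a fitted effect of over 65% in size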
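Readout: SYBR Green fluorescence, 485 nm excitation, 535 nm emission, after ~16 h lysis at 37C. Before that, Dd2-infected red cells (2.5% hematocrit) grew 72 h with compound, 29 uM top final concentration.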
* hit, by the source's call; i = inactive; [ ] = dose if it differs, or a comment. Potency is read from the fitted curve at half-maximal effect.

SMILES | Pf Dd2 growth
CN(C)c1ccc(C(=O)N2CCN(S(C)(=O)=O)[C@H](C(=O)N[C@@H](CC3CCCCC3)C(N)=O)C2)cc1 | i
CC1=C(c2ccc(Cl)cc2)S(=O)(=O)N=C1N1CCC(C(=O)NCCc2ccco2)CC1 | 21.7%
C=CCNC(=O)CC1CCCN(c2cnn(C)c(=O)c2)C1 (configuration not stated) | 12.1%
COCCc1nncn1C1CCN(S(=O)(=O)c2cc(F)cc(F)c2)CC1 | -3.2%
Cc1ccccc1[C@H]1C[C@@H](O)[C@@H](O)[C@@H]1NC(=O)c1cccnc1Oc1ccccc1 | -28.2%[44.1 µM]
Cc1cc(C)c(S(=O)(=O)NCCn2c(C)cnc2C2CC2)c(C)c1 | 11.2µM*
Cc1ccnc(NC(c2ccccc2F)c2ccc3cccnc3c2O)c1 (configuration not stated) | 6.31µM*
COCC(=O)N1CCC2(CC1)SCC(=O)N2c1ccc(Cl)cc1 | -8.4%
CCOc1ccccc1NC(=O)Cn1nnc(C(=O)NCc2ccc(F)cc2)c1N | 6.9%
COc1ccccc1C(=O)N1CCN(C(=O)c2nnn3c2COC(c2ccccc2)C3)CC1 (configuration not stated) | i
CN(C)CC(=O)N1Cc2ccccc2CC2(CCCN(CCc3ccccc3)C2)C1 (configuration not stated) | 5.01µM*
CCOc1ccccc1N1CCN(C(=O)c2ccc3c(c2)N(C)C2CCCCN2C3=O)CC1 (configuration not stated) | 5.01µM*
COc1ccc(CNC(=O)N2c3ccccc3CC2c2nc(C(C)C)no2)cc1 (configuration not stated) | 5.0%[5.79 µM]
CC(=O)NCCNC(=O)[C@@H]1Cc2cn(Cc3cc(C)on3)c3cccc(c23)[C@H](CC(C)C)N1 | i
CC1CCC(NC(=O)Cn2ncc3c4ccccc4n(Cc4ccc(F)cc4)c3c2=O)CC1 (configuration not stated) | -7.7%
CCOC(=O)c1cc(-c2ccccc2)n(CC(=O)NCc2ccccc2OC)c1C | -17.9%
CCC1CN(C(=O)N2CCC(C(=O)NCCN(CC)CC)CC2)c2cc(C)ccc2O1 (configuration not stated) | i
COCCNC(=O)c1ccc2c(c1)N(C)C(CC(=O)NC1CCC1)CO2 (configuration not stated) | -9.2%
CCc1nc2c(c(-c3ccc(Cl)cc3)n1)CCN(C(=O)c1ccccn1)CC2 | -3.1%
Cc1ccc(CNCc2ccc3c(c2)n(C)c(=O)n3C)cc1 | -17.4%
Cc1nnnn1CCc1nc(COc2cccc(F)c2)nn1CCO | -0.6%
CCN1CCCC2(Cc3ccccc3CN(C(=O)CCCC(=O)O)C2)C1 (configuration not stated) | -9.4%
COc1ccc(-c2[nH]ncc2CN2CC[C@H]3CC[C@@H](C2)N3)cc1 | -9.8%
COc1ccc(CN2C=C(C(=O)OCc3nc(-c4cccs4)no3)C(C)=NS2(=O)=O)cc1 | i
COc1ccc(-n2c(/C=C/c3cccc(F)c3)nc3ccccc3c2=O)cc1Cl | 55.7%
SMILES | Pf Dd2 growth
Cc1cc(C)c(Cn2c3ccccc3c3cnn(CC(=O)N4CCCCCC4)c(=O)c32)c(C)c1 | 7.08µM*
O=C(NCc1ccc(OC(F)(F)F)cc1)c1cc(CN2CCOCC2)on1 | -19.9%
CCOc1ccc(CNC(=O)Cc2ccc(NC(=O)N3CCCCc4ccccc43)cc2)cc1OC | 5.7%
O=C1NCc2ccccc2CC12CCCN2Cc1ccc2ccccc2n1 (configuration not stated) | 5.2%
CN1CCc2[nH]cnc2C12CCN(C(=O)c1ccc(-c3ccn[nH]3)cc1)CC2 | -4.5%
COc1ccc(C2N3CC4(C)CN2CC(c2ccccc2)(C3)C4=O)cc1OC (configuration not stated) | 32.6%
NC(=O)c1ccc(CC2CCNCC2)cc1 | 6.5%
Cc1ccc(CNC(=O)c2ccc3c(c2)N(C)C2CCCCCN2C3=O)cc1C (configuration not stated) | i
COc1ccc(C(=O)N[C@H]2C[C@@H](c3nc(-c4ccccc4)no3)N(C)C2)cc1 | i
C#CCNC(=O)[C@@H]1Cc2cn(Cc3ccncc3)c3cccc(c23)[C@H](CC(C)C)N1 | 10µM*
COc1ccc(-c2cc(N3CCC(NC(=O)c4ccc(C)cc4)C3)n[nH]2)cc1 (configuration not stated) | 11.2µM*
COc1ccc(CN2CCCC(CNC(=O)NC(C)C)C2)cc1O (configuration not stated) | -22.3%
COCCn1c(=NC(=O)c2ccc3c(c2)OCCO3)sc2cc(NC(C)=O)ccc21 | i
O=C1CCN(C(=O)c2cccs2)CCCC(c2nc(-c3ccccc3)no2)CCN1 (configuration not stated) | i
C[C@@H](N)C(=O)N1CCC2(CC1)Nc1ccccc1NC2=O | 7.7%
COCCOCC(=O)N1CC(Oc2ccccc2-c2nc(C3CC3)no2)C1 | -10.5%
CCN(C(=O)C(Cc1ccccc1)NS(=O)(=O)c1cccc2nsnc12)c1ccccc1 (configuration not stated) | 3.3%
c1cncc(CN2CCC(C3CCN(Cc4ccc[nH]4)C3)CC2)c1 (configuration not stated) | -22.5%
CC(C)c1ccc(C(=O)N2CCC(Cc3nc(-c4ccc(F)cc4)no3)CC2)cc1 | -17.7%
